Laboratory results published in article PMC5540273 (PLoS ONE, 2017).

Assays:
Conditions in all cases: concentration: 1 μM, replicates: in singlicate; n = 1
SRPK2 = test system: SRPK2
SRPK3 = test system: SRPK3
STK16 = test system: STK16
STK33 = test system: STK33
STK35 = test system: STK35
STK36 = test system: STK36
STK39 = test system: STK39
SYK = test system: SYK
SgK110 = test system: SgK110
TAK1 = test system: T1, TAK1
T1 construct: gene MAP3K7
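Note: KINOMEscan kinase panel screen.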

SMILES	%Inh (SRPK2) [%]	%Inh (SRPK3) [%]	%Inh (STK16) [%]	%Inh (STK33) [%]	%Inh (STK35) [%]	%Inh (STK36) [%]	%Inh (STK39) [%]	%Inh (SYK) [%]	%Inh (SgK110) [%]	%Inh (TAK1) [%]
Fc1ccc(-c2nc3n(c2-c2ccncc2)CCS3)cc1 [GI98581]	0	0	0	1	0	7	0	28	0	0
Cc1c(Cn2c(C)c(C)n3c(=O)cc(N4CCOCC4)nc23)cccc1C(F)(F)F [GSK2328680]	45	2	0	65	0	0	0	32	0	0
CNC(=O)c1ccc(C)c(-n2c(C)cc(OCc3ccc(F)cc3F)c(Br)c2=O)c1	0	6	3	0	0	1	0	14	0	12
Cc1ccc(NC(=O)Nc2ccc(Cl)c(C(F)(F)F)c2)cc1-c1ccc(C(=O)Nc2ccncc2)cc1 [GSK1398470]	0	23	0	6	8	37	0	13	0	0
O=c1cc(N2CCOCC2)nc2n(Cc3ccccc3F)ccn12 [GSK2297428]	0	0	0	0	0	0	0	21	0	0
